Ins promoter up: MIN6 insulin promoter up-regulation. z-score at 5 µM. 0.3% of 190,000 active. MIN6 insulin promoter-GFP reporter, high-content imaging; active compounds read high;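 active = z-score above 3 at 5 µM with at least 500 cells counted in the well; inconclusive = wells under 500 cells, flagged as cytotoxic or low count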
HSV augment: increases HSV replication in cells. HSV replication augmentation in cells, fold increase. maximum fold increase. 0.005% of 220,000 active. AID 1956; in the data active = maximum fold increase above about 1.5; inconclusive = no clear call, values can overlap the other calls; tested in PC3 cells
TbHK1 inh: T. brucei hexokinase 1 inhibition | recombinant TbHK1, G6PDH-coupled NADH A340 | inhibition, % at 10 µM | 0.11% of 220,000 active | AID 1430;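 active = inhibition of 50% or more in the single-dose primary screen; inactive = inhibition below 50%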
ROMK mod: human ROMK K+ channel modulation, primary screen; B-score at 10 µM; P48048; Tet-inducible ROMK, thallium flux fluorescence; actives lie on both sides; 2% of 130,000 active; AID 1918;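 active = signal ratio slope over the read window, or its plate-corrected B-score, at least 3 SD from the plate mean, either direction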;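 note: B-score of the F/F0 ratio slope over 7 to 12 s after thallium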
Target sequence (P48048 whole entry, looked up): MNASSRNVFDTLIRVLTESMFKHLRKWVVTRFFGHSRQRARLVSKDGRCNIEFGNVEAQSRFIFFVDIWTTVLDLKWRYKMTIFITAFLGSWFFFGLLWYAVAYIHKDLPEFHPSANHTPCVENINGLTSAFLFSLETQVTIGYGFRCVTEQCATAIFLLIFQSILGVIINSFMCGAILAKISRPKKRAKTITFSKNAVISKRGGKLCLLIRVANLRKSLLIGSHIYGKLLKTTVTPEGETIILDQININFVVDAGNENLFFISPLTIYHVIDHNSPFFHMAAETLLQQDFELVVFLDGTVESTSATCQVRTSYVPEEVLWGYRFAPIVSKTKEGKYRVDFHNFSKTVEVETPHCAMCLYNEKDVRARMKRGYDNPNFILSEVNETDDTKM
Insulin prom inh: TRM-6 insulin promoter activity inhibition. TRM-6 cells (human fetal islet line), insulin promoter-eGFP reporter, imaging; reporter expression induced with tamoxifen. inhibition, % at 2 µM. 0.9% of 130,000 active;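 active = inhibition above the mean plus 3 SD, with well images judged a real hit on visual review, cut at about 60% in these data, passing the limit was not always enough; inconclusive = inhibition over the cutoff but images rejected on review; inactive = inhibition not above the cutoff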
ROMK hit retest: retested hit modulating human ROMK potassium channel. normalized thallium flux (F/F0 slope) at 10 µM. 54% of 3,000 active. ROMK thallium flux, fluorescence ratio; active compounds read low. shares compounds with ROMK mod. AID 1917;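 active = Flux at 10 µM at least 3 SD below or above vehicle control mean in one or both replicates; inconclusive = no clear call, values can overlap the other calls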
* hit, by the source's call; i = inactive; ? = inconclusive; · = no result shown. The entries come from a sample that favours hits as a whole.

SMILES	Ins promoter up	HSV augment	TbHK1 inh	ROMK mod	Insulin prom inh	ROMK hit retest
CCOC(=O)C1CCC(CNCc2ccc(Cl)cc2)CC1 (stereo not given)	0	i	13.8	-0.269	-20.0	·
CCOC(=O)c1ccc(S(=O)(=O)N2CCN(C3CCCC3)CC2)cc1	-0.04	i	0.0	-0.524	-6.2	·
CCOCCCNC(=O)/C(C#N)=C/c1ccc(Cl)c([N+](=O)[O-])c1	-0.12	i	6.9	-4.18*	·	0.0333*
CSCc1ccc(C(=O)Nc2ccc(C(N)=O)cc2)cc1	-0.06	i	-6.6	-0.0205	-5.9	·
O=C(Nc1ccc2oc(=O)ccc2c1)c1cc([N+](=O)[O-])ccc1N1CCOCC1	-0.02	i	-14.3	-7.29*	·	0.0311*
CC(/C=C1\SC(=S)N(CCCC(=O)Nc2ccc(C(=O)O)cc2)C1=O)=C\c1ccccc1	·	i	20.0	-2.76*	0.0	0.0582*
CC(C)(C)Nc1nc(Cl)nc(NC(C)(C)C)n1	-0.77	i	18.1	·	-6.9	·
NNC(=O)c1cc2c(N3CCC(Cc4ccccc4)CC3)ncnc2s1	-0.7	i	-9.6	-4.52*	-33.3	0.0732
CCOC(=O)N1CCN(S(=O)(=O)c2ccc3[nH]c(=O)oc3c2)CC1	-0.1	i	2.8	·	·	·
Cc1cc(/C=N/NC(=O)C(=O)NCc2ccccn2)c(C)n1-c1ccccc1	0.48	i	-32.0	2.71*	19.4	0.089
CCOC(=O)N1CCN(C(=O)CN(Cc2ccccc2)S(C)(=O)=O)CC1	-0.16	i	-7.2	0.783	25.0	·
CCN(CC)S(=O)(=O)c1ccc(/C=C/C(=O)OCC(=O)N(C)C)cc1	0.82	i	-2.5	0.0356	33.3	·
COc1ccccc1OCC(=O)N(Cc1nc(-c2ccccc2)no1)C1CCCCC1	-1.03	i	2.6	·	-35.1	0.079
CN1C(C(=O)c2ccccc2)=C(N)c2ccccc2S1(=O)=O	·	i	-10.5	3*	·	0.0663*
Cc1ccc(C)n1-c1ccc(-n2cnnn2)cc1	-0.07	i	2.5	·	10.8	0.0567*
Nc1c(C(=O)N/N=C/c2ccc(OCc3ccccc3)cc2)cnn1-c1ccccc1	0.24	i	-30.6	-12.9*	·	0.0751
CCOc1cc(C2C(C#N)=C(N)OC(C)=C2C(C)=O)c(Br)c(Br)c1OC(C)C (stereo not given)	·	i	-9.7	-3.58*	-31.4	0.0788
COc1ccc(CCn2c(NN)nc3c2c(=O)[nH]c(=O)n3C)cc1	-0.51	i	-10.3	4.84*	·	?
Cc1ccc(S(=O)(=O)Nc2ccccc2C(=O)NCc2cccnc2)cc1	0.66	i	-7.8	2.8*	·	0.0831
Cc1ccc2nc(NC(=O)C(NS(=O)(=O)c3cccc4nsnc34)C(C)C)sc2c1 (stereo not given)	-0.46	i	-11.0	·	·	0.0621*
COc1ccccc1N=Cc1c(C)c(C#N)c2[nH]c3ccccc3n2c1=O	0.55	i	-6.9	-3.27*	·	0.0666*
CC1CCc2c(C(=O)Nc3ccc(N4CCOCC4)cc3)csc2C1 (stereo not given)	-0.27	i	-11.6	2.92	·	·
COc1cccc(-c2cc(C(=O)Nc3cccc(O)c3)no2)c1	1.1	i	-4.4	·	-3.2	·
COc1ccc(NC(=O)/C(C#N)=C/c2ccc(OCc3ccccc3F)cc2)cc1	-0.4	i	5.9	0.747	7.4	·
CCCCCn1c(=O)[nH]c2cc(C(=O)NCCN(CC)CC)ccc2c1=O	-1	i	-11.7	·	·	·
SMILES	Ins promoter up	HSV augment	TbHK1 inh	ROMK mod	Insulin prom inh	ROMK hit retest
Oc1ccccc1N=Cc1c(O)ccc2ccccc12	0.16	i	4.6	·	·	0.0451*
CCCC1(C(=O)OC)NC(c2cccc(F)c2)C2C(=O)N(CC)C(=O)C21 (stereo not given)	0.28	i	-5.5	·	25.0	0.0713
O=C(Nc1ccc2snnc2c1)N1CCOCC1	-0.08	i	-2.1	·	·	?
N#CC(c1ccccc1)N(CCCCl)C(=O)c1ccccc1 (stereo not given)	-0.15	i	-5.3	0.911	-14.3	·
Cc1ccnc(NC(=O)CCC(=O)N(CC(=O)NC2CCCCC2)Cc2cccs2)c1	0.44	i	-6.7	-0.28	-100.0	0.0767
Cc1nnc(N/N=C/c2ccc(-c3ccccc3F)o2)n1N	-0.55	i	-40.5	-2.46*	-26.7	0.0594*
CCN(CC)CCNC(=O)c1cccc(NC(=O)C(=O)c2cc(Br)ccc2NC(C)=O)c1	-2	i	-1.4	-0.137	66.7	·
CCC1(C(=O)O)NC(c2cc(OC)ccc2O)C2C(=O)N(Cc3ccccc3)C(=O)C21 (stereo not given)	-0.44	i	0.4	·	·	·
COc1cc2c(cc1OC)CN(C(=O)c1ccc3nc[nH]c3c1)CC2	0.11	i	-2.8	3.44*	·	0.0841
CCCNc1nc(Cl)nc(NC(C)(C)C)n1	-0.13	i	-2.5	-3.78*	·	0.0533*
O=C(C1=NN(c2ccccc2)C2C(=O)N(c3ccc(Cl)cc3)C(=O)C12)c1ccccc1 (stereo not given)	0.77	?	2.2	·	16.1	·
O=C(Nc1ccc2snnc2c1)N1CCCCC1	0.32	i	-5.8	0.316	·	·
CCCOc1ccccc1C1CC(=O)NC2=C1C(=O)CCC2 (stereo not given)	-1.13	i	3.9	·	·	·
NNC(=O)C(=O)Nc1ccc(Cl)c(Cl)c1	0.12	i	-9.3	-12.4*	·	0.0757
CCn1c(C2CCN(S(=O)(=O)c3ccc(OC)cc3)CC2)n[nH]c1=S	-0.07	i	-8.6	1.22	-61.5	·
COc1cccc(C(=O)NNC2OC(CO)C(O)C2O)c1 (stereo not given)	-0.33	i	4.7	-0.00908	-23.1	·
Cc1nn(CC(=O)Nc2cccc(S(N)(=O)=O)c2)c(C)c1[N+](=O)[O-]	0	i	31.4	0.872	7.4	·
Cc1ccccc1Nc1nc(N)nc(COC(=O)c2cccc(S(=O)(=O)NCc3ccccc3)c2)n1	-0.26	i	-2.5	-3.84*	-30.8	0.0473*
N#Cc1ccc(/C=C/C(=O)c2cccnc2)cc1	-0.53	i	-15.2	-3.33*	·	0.0453*
N=c1n(CCO)c2ccccc2n1CCOc1ccc(Cl)cc1Cl	-2.67	i	11.6	·	·	0.0494*
Cc1ccccc1OCC(=O)N(Cc1nc(-c2ccccc2)no1)C(C)C	·	i	2.3	·	-27.3	·
N#C/C(=C\c1cccs1)C(=O)c1ccccc1Cl	0.18	i	1.4	·	·	0.0517*
CCCCCCc1ccc(-c2ncc(N)cn2)cc1	0.04	i	1.6	-4.26*	-18.9	0.081
CCC1CCCCN1S(=O)(=O)c1ccc(S(=O)(=O)N(Cc2cccs2)C2CC2)cc1 (stereo not given)	-1.13	i	11.0	·	·	?
NC(=O)COC(=O)c1cccc(S(=O)(=O)N2CCCCC2)c1	1.46	i	7.0	-0.254	-11.1	·
COC(=O)C1=C(N)N(c2ccccc2F)C2=C(C(=O)CC(C)(C)C2)C1c1ccc(OC)c(OC)c1 (stereo not given)	-0.93	i	-11.4	0.0737	-53.9	·

Compound activity: PubChem BioAssay, several laboratories
